# From PubChem BioAssay
# Activity calls are given as the source filed them. Unless noted, how the calls were made is not given here.
# Assays:
# [1] = test system: XIP peptide (Xip251-270) binding; experiment: XIP fragment 251-270 binding compounds – biochemical, small-molecule microarray, fluorescence 635/667 nm, 0.1 µg/mL protein, primary screen (AID 1182); settings: fluorescent protein binding, 635 nm, higher = more signal, called active from +8 up or from −8 down
# [2] = test system: XIP peptide (Xip251-270); experiment: compounds binding XIP fragment 251-270 – biochemical, small-molecule microarray, fluorescence 635/667 nm, 0.5 µg/mL protein, primary screen (AID 1183); settings: fluorescence 635 nm, higher = more signal
# [3] = blood-stage malaria parasite viability loss – strain 3D7, DAPI fluorescence, 100 nL, primary screen (AID 1184);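 further: parasites grown inside human red blood cells in medium with human serum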; settings: P. falciparum 3D7 growth, 3 d, higher = more signal
# [4] = molecular target: Homeobox protein Hox-A13 (Mus musculus) (UniProt Q62424); experiment: disruptors of Hoxa13 oligonucleotide interaction – biochemical, fluorescence polarization, labeled oligonucleotide, primary screen (AID 1185); settings: Hoxa13:DNA binding, 15 min, higher = more signal, called active from +8 up or from −8 down
# [5] = blockers of DNA damage checkpoint Chk1 activation – imaging, HeLa, hydroxyurea, phospho-Chk1 antibody, percent positive cells, primary screen (AID 1186); settings: hydroxyurea-induced phospho-Chk1 immunofluorescence imaging, higher = more signal
# [6] = blockers of DNA damage checkpoint Chk1 activation – imaging, HeLa, hydroxyurea, phospho-Chk1 nuclear intensity, primary screen (AID 1187); settings: hydroxyurea-induced phospho-Chk1 immunofluorescence imaging, higher = more signal
# Homeobox protein Hox-A13 (Mus musculus), sequence (Q62424 whole entry, looked up): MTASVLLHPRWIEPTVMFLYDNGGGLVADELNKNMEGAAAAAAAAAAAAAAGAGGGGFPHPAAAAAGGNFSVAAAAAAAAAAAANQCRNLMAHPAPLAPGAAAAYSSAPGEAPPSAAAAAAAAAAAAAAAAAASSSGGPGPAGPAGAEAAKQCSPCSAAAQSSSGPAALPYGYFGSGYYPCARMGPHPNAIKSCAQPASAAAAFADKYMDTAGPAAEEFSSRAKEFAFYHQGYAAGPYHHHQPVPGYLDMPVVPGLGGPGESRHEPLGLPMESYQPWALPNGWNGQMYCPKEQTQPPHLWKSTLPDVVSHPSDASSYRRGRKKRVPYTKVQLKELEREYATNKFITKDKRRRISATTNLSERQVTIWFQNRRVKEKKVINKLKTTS
SMILES,composite z-score [1],composite z-score [2],z-score [3],z-score [4],z-score [5],z-score [6]
CCCCCCc1nc(Cc2cc(OC)c(OC)c(OC)c2)cc2c1[Si](C(C)C)(C(C)C)O[C@H]2c1ccccc1,-0.0565 (inactive),0.103,-2.34,-3.15 (inactive),0.252 (inactive),-0.409 (inactive)
C=CCC(OC(C)=O)[C@@H]1[C@@H](N(Cc2ccc(-c3cccc(C(F)(F)F)c3)o2)C(=O)c2ccc(-c3ccccc3)cc2)c2cc(OCCCO)ccc2N1C(=O)c1ccc2ccccc2c1 (stereo partly drawn),0.405 (inactive),-0.378,-1.26,-1.43 (inactive),0.366 (inactive),0.766 (inactive)
COc1ccc([Si](C)(C)[C@@H]2[C@@H](CC(=O)N3Cc4ccccc4C[C@H]3CO)O[C@]3(C(=O)N(Cc4ccc(N5CCOC5=O)cc4)c4ccccc43)[C@H]2C)cc1,2.28 (inactive),0.83,-1.82,-1.43 (inactive),-0.262 (inactive),-0.106 (inactive)
NC(=O)NCC#Cc1ccc2c(c1)[C@]1(C(=O)N2)[C@H](c2ccc(OCCO)cc2)N2[C@H](c3ccccc3)[C@H](c3ccccc3)OC(=O)[C@H]2[C@@H]1C(=O)NC[C@H](O)c1ccccc1,-0.133 (inactive),0.594,-0.833,-3.2 (inactive),-0.261 (inactive),-0.572 (inactive)
Cc1ccc(C(C)CC(O)C2C=CC3C(=O)N(C)C(=O)C3N2Nc2ccccc2)o1 (stereo not drawn),0.476 (inactive),0.383,0.385,-4.68 (inactive),0.163 (inactive),-0.0486 (inactive)
C=C(CCCC)C(=O)CC[C@@H](OC(=O)c1ccccc1-c1ccccc1C(=O)O)c1ccccc1OCCO,0.721 (inactive),0.145,-2.92,-6.26 (inactive),0.779 (inactive),1.38 (inactive)
N#Cc1ccc(NN2C(C(O)C3CC=CCC3)C=CC3C(=O)N(c4ccccc4)C(=O)C32)cc1 (stereo not drawn),0.0603 (inactive),0.678,0.134,-2.69 (inactive),0.123 (inactive),0.22 (inactive)
CC(C)(C)OC(=O)CC[C@]1(C(=O)NCC(O)CO)N=C(c2ccc(OCCCO)cc2)O[C@H]1c1ccccc1N=[N+]=[N-] (stereo partly drawn),3.52 (inactive),0.811,-1.45,-4.51 (inactive),0.0505 (inactive),0.259 (inactive)
COc1ccc(NN2C(C(O)c3ccc(I)cc3)C=CC3C(=O)N(C4CCCCC4)C(=O)C32)cc1 (stereo not drawn),1.63 (inactive),0.618,-0.684,-3.31 (inactive),0.0831 (inactive),-0.481 (inactive)
CC(C)(C)N1CC=CC23O[C@@H]4/C=C\CCCOC(=O)C4[C@H]2C(=O)N(CCCO)[C@@H]3C1=O (stereo partly drawn),-0.12 (inactive),-0.774,0.426,-5.57 (inactive),-0.0351 (inactive),0.0939 (inactive)
C=C(COC)/C(=C/C[C@H](OC(C)=O)c1ccccc1OCCO)c1cc(C(=O)OC)ccc1OC,0.117 (inactive),0.788,-2.75,-4.27 (inactive),-1.15 (inactive),-1.14 (inactive)
O=C1[C@@H]2[C@@H](CC(COc3ccccc3)=C([C@H](O)CCc3ccccc3)[C@@H]2CO)C(=O)N1Cc1ccccc1,-0.268 (inactive),0.73,-0.0811,-6.92 (inactive),-0.556 (inactive),-0.945 (inactive)
NCCCCCCNC(=O)[C@@H]1C[C@@H]2C(=O)N3CCC[C@H]3C(=O)N2[C@@H]1c1cccc(OCCO)c1,2.08 (inactive),0.2,-0.772,-4.9 (inactive),-0.705 (inactive),-0.405 (inactive)
CCCCCC1=C2CNC(Cc3ccccc3)(C(=O)OC)C=C2C(C)C1=O (stereo not drawn),-0.186 (inactive),0.247,-0.662,-8.44 (active),1.14 (inactive),0.846 (inactive)
CC(C)(C)N1CC=CC23O[C@@H]4C=CCOC(=O)[C@@H]4[C@H]2C(=O)N(CCO)[C@@H]3C1=O (stereo partly drawn),0.218 (inactive),0.57,0.885,-3.33 (inactive),0.121 (inactive),-0.307 (inactive)
C=CCN1Cc2ccccc2[C@H]2OC(c3ccc(OCCCO)cc3)=N[C@@]2(CCS(=O)(=O)c2ccccc2)C1=O,1.61 (inactive),0.767,-2.18,-3.88 (inactive),-0.163 (inactive),-0.237 (inactive)
COC(=O)C1(Cc2ccccc2)C=C2C(=C(C)C(=O)C2C)CN1 (stereo not drawn),-0.217 (inactive),0.943,0.235,-5.82 (inactive),0.0869 (inactive),0.244 (inactive)
CN(C)CCCCNC(=O)[C@H]1C[C@H]2C(=O)N3CCC[C@H]3C(=O)N2[C@H]1c1cccc(OCCO)c1,0.683 (inactive),0.629,0.0172,-3.86 (inactive),-0.322 (inactive),0.0695 (inactive)
CCCC=C(CCC)[C@@H](NC(=O)OCC(C)C)c1ccc(C(=O)OC)cc1,0.402 (inactive),0.279,-0.102,-1.31 (inactive),-0.468 (inactive),-0.598 (inactive)
CO[C@H]1O[C@H](CO)[C@@H](OC(=O)Nc2ccc3c(c2)OCO3)[C@H](OC(=O)Nc2ccccc2-c2ccccc2)[C@H]1OC(=O)Nc1ccccc1-c1ccccc1,0.667 (inactive),0.873,-1.92,-3.15 (inactive),0.0165 (inactive),0.444 (inactive)
COc1cc(C(O)C2C=CC3C(=O)N(c4ccccc4)C(=O)C3N2Nc2ccccc2)cc(OC)c1OC (stereo not drawn),1.1 (inactive),0.746,0.808,-3.96 (inactive),-0.153 (inactive),-0.522 (inactive)
CC(C)=C1C(=O)C(c2ccccc2)=C2CN3C(=O)N(CCc4ccccc4)C(=O)[C@]3(C)[C@H]21,0.254 (inactive),0.295,0.127,-3.12 (inactive),-0.0061 (inactive),0.467 (inactive)

SMILES,composite z-score [1],composite z-score [2],z-score [3],z-score [4],z-score [5],z-score [6]
O=C(O)[C@H](Cc1ccccc1)n1cc(C2(O)CCCCC2)nn1,-0.0467 (inactive),0.0248,0.074,-1.04 (inactive),0.402 (inactive),-0.535 (inactive)
O=C(NC1CC1)[C@@H]1c2ccccc2C(=O)N(CC23CC4CC(CC(C4)C2)C3)[C@H]1c1ccc(CO)cc1,0.383 (inactive),0.686,-2.22,-5.05 (inactive),-0.0001 (inactive),0.169 (inactive)
O=C1N(CCS(=O)(=O)c2ccccc2)c2ccccc2C[C@]12N=C(c1ccc(OCCCO)cc1)O[C@@H]2c1ccccc1,0.412 (inactive),0.811,-2.3,-4.51 (inactive),-0.36 (inactive),-0.357 (inactive)
CC(=O)c1ccc(C(O)C2C=CC3C(=O)N(c4ccccc4)C(=O)C3N2Nc2ccc(C(C)C)cc2)cc1 (stereo not drawn),0.248 (inactive),0.525,-1.33,-2.09 (inactive),0.0577 (inactive),-0.371 (inactive)
Cc1ccc(N2C(=O)c3ccccc3[C@](C)(C(=O)NCCCN(C)C)[C@@H]2c2ccc(CO)cc2)nc1,0.0854 (inactive),-0.495,0.165,-2.55 (inactive),-0.229 (inactive),-0.321 (inactive)
C[C@@H]1NC(=O)C([C@@H](C)OCc2ccccc2)NC(=O)[C@@]23C(=O)N[C@@H](Cc4ccccc4)C2[C@H](C)[C@@]2(C)O[C@H]2C3/C=C/C/C=C\CNC1=O (stereo partly drawn),-0.501 (inactive),-0.458,0.0074,-7.4 (inactive),-0.0202 (inactive),-0.0344 (inactive)
CC(C)N1C(=O)c2ccccc2[C@@H](C(=O)NCC(F)(F)F)[C@@H]1c1ccc(CO)cc1,-0.258 (inactive),-0.245,0.872,-1.73 (inactive),0.0626 (inactive),0.11 (inactive)
CC(C)C(=C=CC[C@H](O)c1ccccc1OCCO)C[C@H](O)c1cc(Cl)cc(Cl)c1O,0.35 (inactive),0.622,-1,-4.67 (inactive),0.425 (inactive),0.353 (inactive)
[N-]=[N+]=NCc1ccccc1[C@@H]1OC(c2ccc(OCCCO)cc2)=N[C@]1(Cc1ccccc1N=[N+]=[N-])C(=O)NCC(O)CO (stereo partly drawn),1.45 (inactive),0.5,-2.31,-2.19 (inactive),-0.168 (inactive),0.0749 (inactive)
C=C(CCCC)/C(=C/C[C@H](OC(=O)c1ccncc1)c1cccc(OCCO)c1)c1cnc2ccccc2c1,0.867 (inactive),0.654,-2.97,-3.75 (inactive),0.218 (inactive),0.367 (inactive)
Cc1ccc(S[C@]2(C(=O)NC3CC3)CC(=O)N(C(C)C)[C@@H]2c2ccc(CO)cc2I)cc1,0.717 (inactive),0.682,-1.63,-4.06 (inactive),-0.248 (inactive),-0.439 (inactive)
C=CCNC(=O)[C@H]1[C@@H]2C(=O)O[C@@H](c3ccccc3)[C@@H](c3ccccc3)N2[C@@H](c2ccc(OCCO)cc2)[C@]12C(=O)Nc1ccc(C#CC3(O)CCCCCC3)cc12,0.38 (inactive),0.821,-2.09,-1.83 (inactive),0.541 (inactive),1.15 (inactive)
C[N+](C)(C)CCCC[C@@H]1NC(=O)[C@@H]2C[C@H](C(=O)NCc3ccc(F)cc3)[C@H](c3ccc(O)cc3)N2C1=O,0.744 (inactive),0.0664,0.269,-0.882 (inactive),0.0551 (inactive),0.0892 (inactive)
[N-]=[N+]=Nc1ccccc1[C@@H]1OC(c2ccc(OCCCO)cc2)=N[C@]1(CCS(=O)(=O)c1ccccc1)C(=O)NCC(O)CO (stereo partly drawn),0.0574 (inactive),0.947,-2.21,-3.99 (inactive),0.0401 (inactive),0.225 (inactive)
O=C1C[C@@](C(=O)O)(c2ccc([N+](=O)[O-])cc2)[C@@H](c2ccc(CO)cc2)N1C1CCCCC1,0.803 (inactive),0.73,-1.13,-4.33 (inactive),-0.119 (inactive),0.0584 (inactive)
COC(=O)[C@H](Cc1ccc(O)cc1)N[C@@H](/C=C/C1CC1)[C@H](O)Cc1ccccc1,-0.364 (inactive),-0.0324,1.55,-5.14 (inactive),0.412 (inactive),0.0577 (inactive)
O=C(NCc1ccccc1)[C@@H]1c2ccccc2C(=O)N(Cc2cc(C(F)(F)F)cc(C(F)(F)F)c2)[C@H]1c1ccc(CO)cc1,0.722 (inactive),0.221,-1.2,-3.95 (inactive),-0.0537 (inactive),-0.101 (inactive)
CC(=O)OCC1C2CC[C@H]3C(OCc4ccc(F)cc4C(F)(F)F)OC[C@]4(C)[C@H]3C2=C(CN4C(=O)OC(C)(C)C)[C@H](C)C1COC(C)=O (stereo partly drawn),-0.07 (inactive),0.653,-1.22,-3.13 (inactive),0.657 (inactive),0.833 (inactive)
O=C1C[C@]2(c3ccc([N+](=O)[O-])cc3)C(=O)N(C3CC3)c3cc(CO)ccc3[C@H]2N1C1CCCCC1,-0.217 (inactive),0.205,1.47,-1.16 (inactive),-0.214 (inactive),-0.771 (inactive)
COCCOC(=O)N1C(=O)[C@@]2(c3cc(C#CCC(C(=O)OC)C(=O)OC)ccc31)[C@H](C(=O)Nc1nc3ccccc3s1)[C@H]1C(=O)O[C@H](c3ccccc3)[C@H](c3ccccc3)N1[C@@H]2c1ccc(OCCO)cc1,1.7 (inactive),0.768,-1.85,1.46 (inactive),-0.0393 (inactive),0.611 (inactive)
COc1ccc(C(O)C2C=CC3C(=O)N(c4ccccc4)C(=O)C3N2Nc2ccc(C#N)cc2)cc1OCc1ccccc1 (stereo not drawn),0.496 (inactive),0.556,-0.474,0.712 (inactive),-0.405 (inactive),-0.669 (inactive)
